Results on 16 compounds are retold here after PubChem BioAssay (NCI).

The structures appear in SMILES notation. About 83,000 compounds went through this panel and 20% of them were active in at least one assay; those are over-represented in the sample as a whole.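 Note: values are percent growth. 100 is the growth of untreated cells, values between 100 and 0 indicate rising inhibition; between -100 and 0 indicates cell death.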 Unmarked numbers belong to inactive results. Activity calls are given as the source filed them. The calls were made as follows: active = growth percent below 10; inactive = the rest.

Test systems include SR leukemia; RPMI-8226 leukemia; OVCAR-8 ovarian; OVCAR-5 ovarian; SK-OV-3 ovarian; IGROV1 ovarian; OVCAR-3 ovarian; HS 578T breast; NCI/ADR-RES ovarian; OVCAR-4 ovarian.
What all share (test): NCI-60 one-dose screen, 48 h (100 = growth as untreated, 0 = no growth, -100 = all killed)
Holding throughout (conditions): 10 µM

For the compound `CCOC(=O)c1[nH]c(C)c(C(=O)O)c1C`, the growth was 97.6% in the assay on SR leukemia; 96.6% with RPMI-8226 leukemia; 105% with OVCAR-8 ovarian; 113% in the assay with OVCAR-5 ovarian; 118% in the assay with SK-OV-3 ovarian; 108% with IGROV1 ovarian. Further, the growth was 115% in the assay on OVCAR-3 ovarian, 131% in the assay on HS 578T breast and 107% with NCI/ADR-RES ovarian.

Regarding `O=S(=O)(O)C(Nc1ccccc1)c1ccccc1` (configuration not stated), the growth with SR leukemia was 98.9%; in the assay with RPMI-8226 leukemia, 100%; with OVCAR-8 ovarian it was 104%; in the assay with OVCAR-5 ovarian it was 92.4%; with OVCAR-4 ovarian it was 102%; with SK-OV-3 ovarian, 97%. The growth in the assay on OVCAR-3 ovarian was 107%; in the assay on HS 578T breast it was 93.2%; in the assay on NCI/ADR-RES ovarian it was 96.9%.

On to `Nc1ncnc2c1nc(N)n2C1OC(CO)C(O)C1O` (configuration not stated), for which the growth is -3.14% (active) in the assay with SR leukemia; 5.98% (active) in the assay with RPMI-8226 leukemia; 2.25% (active) with OVCAR-8 ovarian; -12.9% (active) in the assay with OVCAR-5 ovarian; -2.8% (active) in the assay on OVCAR-4 ovarian; -12.9% (active) with OVCAR-3 ovarian. The growth was -13.9% (active) with HS 578T breast and -45.2% (active) in the assay with NCI/ADR-RES ovarian.

Turning to `N#C/C(=C\c1cc(O)c(O)c(O)c1)C(N)=O`, the growth is 72.9% in the assay with SR leukemia; 19.6% in the assay on RPMI-8226 leukemia; 98.2% in the assay on OVCAR-5 ovarian; 45.7% in the assay on OVCAR-4 ovarian; 110% in the assay with SK-OV-3 ovarian; 122% in the assay with IGROV1 ovarian. For the same compound, the growth with OVCAR-3 ovarian was 107%; in the assay with HS 578T breast, 110%; in the assay on NCI/ADR-RES ovarian it was 102%.

`CCc1nc(N)nc(N)c1-c1ccc(Cl)cc1`: the growth in the assay on SR leukemia is 57.3%; with RPMI-8226 leukemia, 102%; with OVCAR-8 ovarian, 47.7%; with OVCAR-4 ovarian, 78.4%; with SK-OV-3 ovarian, 84%; with OVCAR-3 ovarian, 116%. The growth in the assay on HS 578T breast was 103%.

With `Oc1ccc2c(c1)OCC1(O)Cc3cc(O)c(O)cc3C21` (configuration not stated), the growth was 78.4% in the assay with SR leukemia; 62.5% with RPMI-8226 leukemia; 96.3% in the assay on OVCAR-5 ovarian; 38.2% in the assay on OVCAR-4 ovarian; 193% in the assay on SK-OV-3 ovarian; 75.3% in the assay on IGROV1 ovarian. For the same compound, the growth with OVCAR-3 ovarian was 93.7%; in the assay with HS 578T breast, 102%; with NCI/ADR-RES ovarian, 91.7%.

Turning to `CCOc1ccc(Br)cc1/C=N\N=C\c1cc(Br)ccc1OCC`, the growth was 92.4% with SR leukemia; 95.5% in the assay with RPMI-8226 leukemia; 107% in the assay with OVCAR-5 ovarian; 113% in the assay on OVCAR-4 ovarian; 117% in the assay on SK-OV-3 ovarian; 103% in the assay on IGROV1 ovarian. Moreover, the results for the growth in the assay on OVCAR-3 ovarian, with HS 578T breast and with NCI/ADR-RES ovarian were 96.8%, 143% and 120%, respectively.

Turning to `C/C(=N\NC(=O)c1ccccc1N)c1ccccc1O`, the growth in the assay on SR leukemia is 35.3%; in the assay with RPMI-8226 leukemia, 52.1%; in the assay on OVCAR-5 ovarian, 52.2%; with OVCAR-4 ovarian it was 6.68% (active); with SK-OV-3 ovarian it was 58.3%; with IGROV1 ovarian it was 36.3%. Further, the growth in the assay on OVCAR-3 ovarian was 12.4%; in the assay on HS 578T breast, 97.8%; in the assay with NCI/ADR-RES ovarian it was 26.7%.

For `Nc1nc(OCc2ccccc2)c2[nH]cnc2n1`, the growth is 84.9% in the assay on SR leukemia; 115% in the assay on RPMI-8226 leukemia; 77.8% with OVCAR-5 ovarian; 65.9% in the assay on OVCAR-4 ovarian; 109% in the assay on SK-OV-3 ovarian; 93.4% with IGROV1 ovarian. Besides, the values for the growth in the assay on OVCAR-3 ovarian, with HS 578T breast and in the assay with NCI/ADR-RES ovarian were 109%, 93.6% and 108%, respectively.

For the compound `c1ccc(Sc2ccccc2)cc1`, the growth with SR leukemia was 82.9%; in the assay on RPMI-8226 leukemia, 99.7%; with OVCAR-5 ovarian, 104%; with OVCAR-4 ovarian it was 111%; with SK-OV-3 ovarian, 104%; with IGROV1 ovarian, 117%. In addition, the growth is 106% with OVCAR-3 ovarian and 112% with NCI/ADR-RES ovarian.

With `CCCCN(CCCC)CCCO`, the growth was 113% in the assay with SR leukemia; 158% in the assay with RPMI-8226 leukemia; 99.4% in the assay with OVCAR-5 ovarian; 108% with OVCAR-4 ovarian; 110% in the assay on SK-OV-3 ovarian; 125% in the assay with IGROV1 ovarian. For the same compound, the growth is 101% with OVCAR-3 ovarian and 105% in the assay with NCI/ADR-RES ovarian.

Regarding `CNc1nc(NC)c2cn[nH]c2n1`, the growth in the assay with SR leukemia is 96.7%; in the assay with RPMI-8226 leukemia, 99.2%; with OVCAR-5 ovarian it was 106%; in the assay with OVCAR-4 ovarian, 108%; in the assay with SK-OV-3 ovarian, 97.2%; in the assay with IGROV1 ovarian it was 109%. The values for the growth with OVCAR-3 ovarian and with HS 578T breast were 114% and 101%, respectively.

In the case of `OCc1ccc(-c2ccc(-c3ccc(CO)s3)o2)s1`, the growth in the assay with SR leukemia is 60.8%; in the assay on RPMI-8226 leukemia, -22.5% (active); with OVCAR-5 ovarian, 103%; with OVCAR-4 ovarian, -22.4% (active); in the assay with SK-OV-3 ovarian it was 78.2%; in the assay with IGROV1 ovarian, -73% (active). For the same compound, the figures for the growth with OVCAR-3 ovarian and in the assay with HS 578T breast were -30.8% (active) and 81.8%, respectively.

Take `Cc1cc(C)cc(NCCC#N)c1`: the growth in the assay on SR leukemia is 107%; in the assay on RPMI-8226 leukemia, 106%; in the assay on OVCAR-5 ovarian, 112%; in the assay with OVCAR-4 ovarian, 102%; in the assay on SK-OV-3 ovarian, 106%; in the assay on IGROV1 ovarian, 110%. The growth is 105% with OVCAR-3 ovarian, 134% in the assay with HS 578T breast and 110% with NCI/ADR-RES ovarian.

With `O=C(CCl)N1CCN(C/C=C/c2ccccc2)CC1`, the growth was 23.1% in the assay on SR leukemia; 90.5% with RPMI-8226 leukemia; 111% with OVCAR-5 ovarian; 81.6% in the assay on OVCAR-4 ovarian; 99.7% in the assay with SK-OV-3 ovarian; 40.8% in the assay with IGROV1 ovarian. Further, the growth in the assay with OVCAR-3 ovarian is 116%; in the assay with HS 578T breast, 100%; with NCI/ADR-RES ovarian, 105%.

Regarding `COC(=O)/C=C1\Sc2cc(F)ccc2NC1=O`, the growth was 95.5% with SR leukemia; 92% in the assay with RPMI-8226 leukemia; 83.2% in the assay on OVCAR-5 ovarian; 102% with OVCAR-4 ovarian; 111% in the assay on SK-OV-3 ovarian; 102% with IGROV1 ovarian. Further, the results for the growth in the assay with OVCAR-3 ovarian, with HS 578T breast and in the assay on NCI/ADR-RES ovarian were 115%, 121% and 101%, respectively.
